High-throughput results (PubChem BioAssay)
Hits are enriched below; roughly 1.1% of the tested compounds scored in any of these assays.
CaV13 FRET inh = Disruptors of the CACNA1D IQ motif to Ca2+-dependent inactivation inhibitor domain association, primary screening, Förster resonance energy transfer in intact living …. 340,000 tested, 0.098% active. inhibition, % at 12.3 µM. AID 743397. HEK cells, CFP/YFP FRET ICDI-IQ, plate reader, 10 min; percent FRET-ratio fall versus neutral wells;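 active = mean replicate inhibition of at least 30% and at least 1% of replicates passing that level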;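 note: 0% = median of the neutral control wells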
VLA-4 inh = inhibition in human VLA-4 binding assay, primary screen, VLA-4 allosteric modulator project, MLPCN library, flow cytometry, VLA-4 expressing cells; Integrin alpha-4 (Homo sapiens), P13612; ligand binding flow cytometry; inhibition, % (about 7 µM as worked out from the volumes in the protocol); 330,000 tested, 0.2% active; AID 2557, 2010; in the data active = inhibition above about 50%
Exocytosis inh = LAMP-1 surface exposure blockers, TALL-104 cells – cell-based, flow cytometry, MLPCN library, primary screen | TALL-104 LAMP-1 surface exposure; cells stimulated with thapsigargin and PMA | inhibition, % at 10 µM | 360,000 tested, 0.66% active;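 active = inhibition above about 55%, limit read from the data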
ABCB6 inh 2 = ABCB6 transporter inhibitors, primary screen, K562-ABCB6 cells, flow cytometry, MLPCN library; ATP-binding cassette sub-family B member 6 (Homo sapiens), Q9NP58; K562-ABCB6 porphyrin accumulation, 1 h; active compounds read low; fluorescence ratio to DMSO, % at 10 µM; 360,000 tested, 0.19% active;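 active = fluorescence ratio to DMSO below 75%, the collection mean minus 3 SD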;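 note: signal is porphyrin accumulated inside mitochondria; 100% equals median channel fluorescence of DMSO control wells; lower ratio means ABCB6 inhibition with less porphyrin fluorescence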
Target sequence (Q9NP58 whole entry, looked up): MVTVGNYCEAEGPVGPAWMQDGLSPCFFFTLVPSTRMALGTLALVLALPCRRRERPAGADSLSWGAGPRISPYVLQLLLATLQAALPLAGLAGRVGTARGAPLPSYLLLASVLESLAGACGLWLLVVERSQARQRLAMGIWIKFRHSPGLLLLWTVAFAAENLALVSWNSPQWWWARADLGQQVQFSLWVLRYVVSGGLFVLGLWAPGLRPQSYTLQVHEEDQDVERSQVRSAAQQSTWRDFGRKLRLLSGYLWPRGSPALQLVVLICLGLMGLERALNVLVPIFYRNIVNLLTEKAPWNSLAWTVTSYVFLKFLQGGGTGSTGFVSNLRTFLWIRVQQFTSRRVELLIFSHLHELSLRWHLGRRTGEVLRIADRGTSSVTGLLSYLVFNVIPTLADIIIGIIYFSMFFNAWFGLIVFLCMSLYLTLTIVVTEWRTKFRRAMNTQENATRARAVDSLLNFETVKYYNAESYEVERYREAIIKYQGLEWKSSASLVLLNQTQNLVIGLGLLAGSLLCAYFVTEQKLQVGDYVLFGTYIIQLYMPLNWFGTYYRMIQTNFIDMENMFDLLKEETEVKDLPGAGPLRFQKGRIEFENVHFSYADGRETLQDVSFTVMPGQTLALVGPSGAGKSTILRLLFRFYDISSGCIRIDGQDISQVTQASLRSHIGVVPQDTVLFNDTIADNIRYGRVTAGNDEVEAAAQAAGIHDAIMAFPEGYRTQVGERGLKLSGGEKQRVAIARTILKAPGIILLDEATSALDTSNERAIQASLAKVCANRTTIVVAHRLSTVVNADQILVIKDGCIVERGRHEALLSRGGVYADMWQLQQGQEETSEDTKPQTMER
* marks the source's active call; other numbers are inactive results.

`Cc1ccc2c(c1)N(C(=O)CCC(=O)NCCCN1CCOCC1)CC(C)O2` (stereo not given) gave CaV13 FRET inh 47.5*, VLA-4 inh -15.2, Exocytosis inh 2.6 and ABCB6 inh 2 99.0.
CC(C)(C)c1ccc(C#C[C@@H]2C=C[C@@H](O)[C@@H](CO)O2)cc1 was read as CaV13 FRET inh -5.7.
O=C(CSc1nnc(-c2cccs2)n1-c1ccccc1)N1CCCC1 was read as CaV13 FRET inh -3.3, VLA-4 inh 0.5, Exocytosis inh -1.4 and ABCB6 inh 2 95.0.
`Cn1c(=O)oc2ccc(S(=O)(=O)Nc3ccc(Cl)cc3[N+](=O)[O-])cc21` gave CaV13 FRET inh -5.1.
Cc1ccc(C(O)P(=O)(OCCC(C)C)c2ccc(N(C)C)cc2)cc1 (stereo not given) was read as CaV13 FRET inh -3.9, VLA-4 inh -2.7, Exocytosis inh 59.8* and ABCB6 inh 2 96.0.
For O=C(C[C@@H]1C[C@@H]2c3cc(NC(=O)c4ccc5c(c4)OCO5)ccc3O[C@@H]2[C@@H](CO)O1)NCc1cccnc1 the results were CaV13 FRET inh -5.6.
For Cc1ccc(S(=O)(=O)N2CCN(CC(O)c3ccccc3)CC2)cc1 (stereo not given) the results were CaV13 FRET inh -0.1, VLA-4 inh -4.2, Exocytosis inh -0.5 and ABCB6 inh 2 96.0.
`Oc1ccc(Br)cc1-c1cc(-c2ccccc2)n[nH]1` gave VLA-4 inh 1.8, Exocytosis inh 0.1 and ABCB6 inh 2 92.0.
Screening CCCCCCCCN1C(=O)[C@@H](CC(=O)NCCc2ccccc2OC)C[C@@]2(C(=O)OC)C1=C[C@H](C1CCCC1)O[C@@H]2C returned CaV13 FRET inh -8.7.
For Cc1c(NC(=O)COC(=O)C(c2ccc(Cl)cc2)C(C)C)c(=O)n(-c2ccccc2)n1C (stereo not given) the results were CaV13 FRET inh -8.0, VLA-4 inh -6.7, Exocytosis inh 1.0 and ABCB6 inh 2 97.0.
Cc1cc(=O)oc2cc(OC(=O)c3cncc(Br)c3)ccc12 was read as CaV13 FRET inh 44.8*, VLA-4 inh 0.0, Exocytosis inh -0.2 and ABCB6 inh 2 103.0.
Screening Nc1[nH]c(C(=O)c2ccccc2)c(-c2ccc(Cl)cc2)c1C(=O)c1c[nH]c2ccc(Br)cc12 returned CaV13 FRET inh -18.1.
Screening O=C1c2[nH]nc(-c3ccccc3)c2C(c2ccc(F)cc2)N1Cc1ccccc1 (stereo not given) returned CaV13 FRET inh -4.3.
Screening COCc1[nH]nc2c1C(c1cccc(C(F)(F)F)c1)N(c1ccccc1)C2=O (stereo not given) returned CaV13 FRET inh -4.3.
Screening Cc1cccn2c(=O)c3cc(C(=O)NCc4ccco4)c(=N)n(C(C)C)c3nc12 returned CaV13 FRET inh 2.9, VLA-4 inh -13.2, Exocytosis inh 1.2 and ABCB6 inh 2 98.0.
`CCC[C@@H](O)c1cc2cc(OC)c(OC)cc2c(=O)o1` gave CaV13 FRET inh -10.5, VLA-4 inh 21.5, Exocytosis inh -7.3 and ABCB6 inh 2 101.0.
For CCCCNC(=O)c1cc2c(=O)n3cccc(C)c3nc2n(Cc2ccncc2)c1=N the results were CaV13 FRET inh 9.9, VLA-4 inh 5.8, Exocytosis inh 1.0 and ABCB6 inh 2 95.0.
Cc1cc2c(cc1C)-c1c(ssc1=Nc1ccc(S(N)(=O)=O)cc1)C(C)(C)N2 was read as CaV13 FRET inh -7.2, VLA-4 inh 3.9, Exocytosis inh 66.6* and ABCB6 inh 2 89.0.
`Cc1ccc(C2c3c(n[nH]c3C)C(=O)N2c2ccccc2)cc1` (stereo not given) gave CaV13 FRET inh -2.6.
For Cc1c(C(=O)NCc2ccc3c(c2)OCCO3)sc(=O)n1Cc1ccccc1F the results were CaV13 FRET inh 73.3*, Exocytosis inh -0.1 and ABCB6 inh 2 99.0.
`Cc1ccc(Cn2c(C)c(C(=O)NCc3cccc(C(F)(F)F)c3)sc2=O)cc1` gave CaV13 FRET inh -12.5, Exocytosis inh -7.4 and ABCB6 inh 2 103.0.
Screening COc1cc(/C=C/C(=O)O)ccc1O returned VLA-4 inh -19.9, Exocytosis inh -4.8 and ABCB6 inh 2 97.0.
`N#CC(C#N)=C1C=CC=CN1/C(=C\c1ccccc1)C(=O)c1cccs1` gave CaV13 FRET inh 62.8*, VLA-4 inh 0.9, Exocytosis inh 5.9 and ABCB6 inh 2 147.0.
Screening Cn1c(=N)c(S(=O)(=O)c2ccccc2)cc2c(=O)n3ccccc3nc21 returned CaV13 FRET inh 34.5*, VLA-4 inh 4.4, Exocytosis inh 2.4 and ABCB6 inh 2 103.0.
`COc1ccc(NC(=O)Cc2ccccc2)cn1` gave CaV13 FRET inh -2.6, VLA-4 inh -12.1, Exocytosis inh 2.9 and ABCB6 inh 2 95.0.
Screening CCOc1ccc(C(=O)CC(Sc2ccc(C)cc2)C(=O)O)cc1 (stereo not given) returned CaV13 FRET inh 0.7, VLA-4 inh 11.4, Exocytosis inh -1.8 and ABCB6 inh 2 107.0.
Screening CCOC(=O)C1=CN(CC2CCCO2)C=C(C(=O)OCC)C1c1ccccc1C(F)(F)F (stereo not given) returned CaV13 FRET inh 76.0*, VLA-4 inh -7.9, Exocytosis inh 0.0 and ABCB6 inh 2 94.0.
CCCN1CCCCC(NC(=O)c2cccs2)C1=O (stereo not given) was read as CaV13 FRET inh -1.6.
For CC1CCN(S(=O)(=O)N2CCC(C(=O)NC3CCCC3)CC2)CC1 the results were CaV13 FRET inh 76.2*, VLA-4 inh 18.0, Exocytosis inh -3.2 and ABCB6 inh 2 99.0.
For OCCC1CN(Cc2cnc(-c3ccccc3)s2)CCN1C1CCCCC1 (stereo not given) the results were CaV13 FRET inh -6.2, VLA-4 inh -6.0, Exocytosis inh 2.1 and ABCB6 inh 2 98.0.
CCOC(=O)c1c(C)[nH]c(C(=O)N/N=C/c2ccc(Br)cc2)c1C was read as CaV13 FRET inh -3.6, VLA-4 inh -21.9, Exocytosis inh -1.8 and ABCB6 inh 2 74.0*.
For COc1ccc(C2C(C#N)=C(N)Oc3cc(O)ccc32)cc1Cl (stereo not given) the results were CaV13 FRET inh active, VLA-4 inh 6.4, Exocytosis inh 13.1 and ABCB6 inh 2 103.0.
For N#CC(C#N)=C1C=CC=CN1/C(=C\c1ccccc1Cl)C(=O)c1ccccc1 the results were CaV13 FRET inh -3.4, VLA-4 inh 10.7, Exocytosis inh 67.7* and ABCB6 inh 2 102.0.
`COCCCn1c(=N)c(C(=O)NC2CCCCC2)cc2c(=O)n3ccccc3nc21` gave CaV13 FRET inh 42.9*, VLA-4 inh -6.7, Exocytosis inh -1.7 and ABCB6 inh 2 98.0.
`O=[N+]([O-])c1ccc(Sc2cccc[n+]2[O-])c2nonc12` gave CaV13 FRET inh -4.8, Exocytosis inh 96.5* and ABCB6 inh 2 120.0.
`O=C(NC1CCCCC1)C(c1ccncc1)N(C(=O)Cc1cccs1)c1ccccc1` (stereo not given) gave CaV13 FRET inh 0.6, VLA-4 inh 7.0, Exocytosis inh -9.5 and ABCB6 inh 2 93.0.
Screening NNC(=O)c1ccccc1OCCOc1ccccc1 returned CaV13 FRET inh -3.5, VLA-4 inh -11.5, Exocytosis inh 59.4* and ABCB6 inh 2 90.0.
O=C(NC1CCCC1)C1CCN(S(=O)(=O)N2CCCCC2)CC1 was read as CaV13 FRET inh -3.9, VLA-4 inh -2.4, Exocytosis inh -1.4 and ABCB6 inh 2 100.0.
O=c1cc(N=Nc2ccc(Cl)cc2)[nH]c(=O)[nH]1 was read as CaV13 FRET inh -4.6, VLA-4 inh 10.7, Exocytosis inh 77.3* and ABCB6 inh 2 102.0.
